The values below come from PubChem BioAssay (NCI).

Molecules are shown by their SMILES. Several values for one entry are separate records, joined by “and”; a condition that tells them apart may be missing. Identical values can stand only once. This is part of a sample that, as a whole, favours compounds with a hit. Of some 79,000 tested, about 15% had one in any assay. Values without a mark were called inactive. Activity calls are given as the source filed them. Rule as the data show it: active = growth inhibition above about 70%; inactive = the rest.

The nature of the first assay: NCI Yeast Anticancer Drug Screen. Data for the cln2 rad14 strain (AID 165).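 Also: 0% = growth equal to vehicle treated cultures.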 Particulars: S. cerevisiae cln2 rad14 strain, at 5.0 µM (retest, dose inferred, filed as 0.5), active compounds read high. The procedure: Growth inhibition of yeast strains with defined genetic alterations is measured as a screen for potential anti-cancer activity. Selected strains with alterations in DNA damage repair or cell cycle control were exposed to compounds and growth inhibition was measured relative to vehicle treated controls. The strain used in this assay is cln2 rad14
`CCCCCCCCCCNC(=O)CI`: the growth inhibition is 10%.

`CCCCOC(=O)/C=C\C(=O)NC(N)=O`: the growth inhibition is -3%.

The same assay, now with this note: S. cerevisiae cln2 rad14 strain, at 50.0 µM (retest, dose inferred, filed as 5.0), active compounds read high.
For `CCCCCCCCCCNC(=O)CI`, the growth inhibition was 42%.

As for `CCCCOC(=O)/C=C\C(=O)NC(N)=O`, the growth inhibition is 1%.

The same assay, now with this note: S. cerevisiae cln2 rad14 strain, active compounds read high; at 50.0 µM unless noted.
Take `Cc1ccc2nc(NC(=O)C(=O)C(C#N)c3nc4ccccc4s3)sc2c1` (stereo not given): the growth inhibition is 25.6%.

On to `C=C1C=C2CCC3C(CCC4(C)C(C(C)CCCC(C)C)CCC34)C2(C)CC1` (stereo not given), for which the growth inhibition is 60.6%.

For `COc1ccc(/C=C2/C/C(=C/c3ccc(OC)cc3)C2=O)cc1`, the growth inhibition is 7.2%.

In the case of `C=C1C(=O)OC2C3[C@@]4(C)O[C@H]4[C@H]4O[C@@]34[C@](C)(O)CC(OC(C)=O)[C@@H]12` (stereo not given in full), the growth inhibition was -7.45%.

On to `CCC(O)C(C)(C)[N+](=O)[O-]` (stereo not given), for which the growth inhibition was -2.05%.

Turning to `O=[N+]([O-])c1cccc(SSc2cccc([N+](=O)[O-])c2)c1`, the growth inhibition was -2.95% and -12.7%.

For the compound `CN(C)S(=O)(=O)c1ccccc1C(O)(c1ccccc1)c1ccccc1` (tested in a mixture with another compound), the growth inhibition is -4.55%.

Regarding `O=C(Nc1noc(-c2ccccc2)n1)c1ccccc1CNc1noc(-c2ccccc2)n1`, the growth inhibition is -10.8%.

For the compound `Cc1nc2ccncc2[nH]1`, the growth inhibition was 0.05%.

For `CC(C)CCNc1ccccc1`, the growth inhibition is -2.8%.

With `CC(=O)OCCc1cccnc1/C=N/O`, the growth inhibition is 20.6%.

Turning to `O=C(O)CCN(CCCCN(CCC(=O)O)CCC(=O)O)CCC(=O)O`, the growth inhibition was 1.4%.

For the compound `O=C1C(NCCc2cc(Br)c(O)c(Br)c2)=CC(=O)c2ncccc21`, the growth inhibition was 18.2%.

As for `Cc1c2cc[n+](C)c(C)c2cc2c1[nH]c1ccccc12`, the growth inhibition was 12.8%.

Take `COc1ccc(C(=O)O)c(Cc2ccc3ccccc3c2)c1`: the growth inhibition was 10%.

`COc1ccccc1OC(=O)c1ccc(Cl)cc1`: the growth inhibition was -63.9%.

As for `O=c1[nH]c2cccc([N+](=O)[O-])c2c2ccccc12`, the growth inhibition was 23%.

For `CC(=O)[C@@]1(O)CC[C@H]2[C@@H]3CC=C4C[C@@H](Cl)CC[C@]4(C)[C@H]3CC[C@@]21C`, the growth inhibition was -2.75%.

`CCCCCC=C(C(=O)OCC)C(=O)OCC`: the growth inhibition is 12.3%.

For the compound `O=[N+]([O-])c1ccccc1N1CCCCC1`, the growth inhibition is 25.6%.

`CCCCC(C(=O)CCC(=O)Nc1ccc(Cl)c(Cl)c1)C(=O)C(C)C` (stereo not given): the growth inhibition was -0.3%.

As for `CN1N=C(c2ccncc2)OC1c1cccc(C(F)(F)F)c1` (stereo not given), the growth inhibition is -3.6%.

In the case of `OC1COC(OCc2ccccc2)C(O)C1O` (stereo not given), the growth inhibition is -18.2% and -46.3%.

Regarding `ONC(CC(O)(NO)NO)c1ccccc1` (stereo not given), the growth inhibition is 12.6%.

Turning to `COc1ccc(OC)c(N)c1`, the growth inhibition was 16.4%.

`Fc1cccc2c(SCc3ccc(Cl)cc3Cl)cnnc12`: the growth inhibition was -44.5%.

Turning to `Cc1ccc(NCC(=O)N2CC(=O)Nc3ccccc32)c(C)c1`, the growth inhibition is -3.4%.

In the case of `CC(=O)OC(CCC1CO1)OC(C)=O` (stereo not given), the growth inhibition is -7.65%.

With `Cc1ccc(NC(=O)Oc2ccc(-c3ccccc3)cc2Br)c(Br)c1`, the growth inhibition is 40%.

Take `Cn1c(O)c(N=NC(=O)Cc2c[nH]c3ccccc23)c2ccccc21`: the growth inhibition is -7.05%.

For `CN(C)/C=N/NC(=O)/C(C#N)=C/N(C)C`, the growth inhibition is -24.8%.

As to `CN(Cc1ccccc1)C(=O)Nc1ccc(Cl)c(Cl)c1`, the growth inhibition was 97.1% (active).

As for `Nc1nc(N)c2nc(SC34CC5CC(CC(C5)C3)C4)c(N)nc2n1`, the growth inhibition was -20.8%.

Regarding `COC(=O)/C=C(/Sc1nc(Cl)c(Cl)nc1N)C(=O)OC` (tested in a mixture with another compound), the growth inhibition was -4.3%.

Regarding `CCC1=C(c2ccc(OC)cc2)CC[C@@]2(CCNC2=O)[C@@H]1C`, the growth inhibition is 14.3%.

`CC(C)(C)C1CCC2c3c([nH]c4ccccc34)C3C(=O)N(c4cc(Br)cc(Br)c4)C(=O)C3C2C1` (stereo not given): the growth inhibition is 18.9%.
